# Hits are enriched below; roughly 4.5% of the tested compounds scored in any of these assays.
# SKKanGAS inh = SKKanGAS growth inhibition | S. pyogenes SKKanGAS, kanamycin growth, BacTiter-Glo, 6 h | inhibition, % at 7.5 µM | 300,000 tested, 1.3% active | AID 1662;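 active = mean replicate score, as percent of positive control median, at least 50; inconclusive = mean below 50 but one replicate at or above 50; inactive = mean and every replicate below 50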;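 note: strain carries kanamycin resistance gene driven by streptokinase promoter and grows in 40 µg/ml kanamycin; loss of luminescence reflects streptokinase promoter inhibition or plain growth inhibition; 0% = median of DMSO wells and 100% = positive control at its reference dose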
# tim10-1 inh = inhibits growth of tim10-1 mutant yeast | 330,000 tested, 2.2% active | inhibition, % at 20 µM | S. cerevisiae tim10-1 ts strain growth, BacTiter-Glo, 24 h;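 active = inhibition of at least 40%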;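 note: mutant grown at 25 °C; 0% = DMSO wells with yeast and 100% = wells holding no yeast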
# TIM10 inh = TIM10 yeast growth inhibition; S. cerevisiae TIM10 strain growth, BacTiter-Glo luminescence, 24 h; inhibition, % at 10 µM; 330,000 tested, 1.4% active; AID 463195;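 active = inhibition of 40% or more at the single tested concentration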;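 note: wild-type TIM10 isogenic control strain grown at permissive 25 °C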
# NLRP3 yeast inh = inhibitors of NALP3 inflammasome in yeast | AID 2825 | 330,000 tested, 0.39% active | inhibition, % at 10 µM | Yeast reconstituted NLRP3/ASC/caspase-1, beta-gal luminescence, 24 h;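 active = inhibition of 50% or more; inactive = inhibition below 50%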;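 note: plate controls were induced DMSO wells for no effect and uninduced yeast grown without galactose for full effect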
# tim23-1 inh = inhibits growth of tim23-1 mutant yeast. S. cerevisiae tim23-1 growth, BacTiter-Glo luminescence, 24 h. inhibition, % at 20 µM. 330,000 tested, 1.3% active. AID 463212;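 active = growth inhibition of the mutant yeast at or above 50%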;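 note: temperature-sensitive mutant grown at 25 °C; plate controls were DMSO-treated mutant yeast for no effect and medium wells lacking yeast for full effect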
# PfHsp90 set2 = reduces growth (ATP signal) of yeast expressing P. falciparum Hsp90; S. cerevisiae expressing PfHsp90, BacTiter-Glo ATP, 48 h; yeast lacking PDR1 and PDR3 efflux regulators; inhibition, % at 9.4 µM; 310,000 tested, 0.32% active; AID 504621;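 active = every replicate shows inhibition above about 80%, whatever the replicate mean, limit read from the data; inconclusive = mean inhibition reaches the set limit but some replicate falls short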;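 note: 0% = DMSO neutral controls and 100% = 20 µM radicicol positive controls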
# TIM10 conf = confirmation of TIM10 yeast growth inhibitors | shares compounds with TIM10 inh | inhibition, % at 10 µM | S. cerevisiae tim10 strain growth, BacTiter-Glo luminescence, 24 h | 4,600 tested, 63% active;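 active = inhibition of yeast growth at or above a set limit in either of two replicates at 10 µM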;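 note: this counterscreen used the strain with wild-type TIM10; 0% = yeast with DMSO and 100% = medium wells lacking yeast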
# * marks the source's active call; other numbers are inactive results; ? = inconclusive; / = not tested or not shown.
SMILES,SKKanGAS inh,tim10-1 inh,TIM10 inh,NLRP3 yeast inh,tim23-1 inh,PfHsp90 set2,TIM10 conf
CCOC(=O)C1CCCN(C(=O)c2ccc(NC(=O)CC3SC(N4CCCC4)=NC3=O)cc2)C1 (configuration not stated),6,-4,-5,1,-8,2,/
O=C(Nc1ccc(Cl)c(Cl)c1)Nc1ccccc1NS(=O)(=O)c1cccs1,24,20,47*,5,-142,5,25
Cc1nnnn1/C(=C\c1ccccc1)C(=O)OCC(=O)N(C)C1CCS(=O)(=O)C1 (configuration not stated),-12,18,0,16,11,-7,/
CCOC12NC(=O)CC(=O)N1C(c1ccccc1)=CS2 (configuration not stated),/,36,43*,11,43,/,28
Cc1ccc(NC(=O)COC(=O)Cc2cccs2)cc1S(=O)(=O)N1CCOCC1,-7,1,97*,11,9,-1,-6
CCN(CC)CCN(C(=O)c1cc2c(ccc3ccccc32)oc1=O)c1nc2cc3c(cc2s1)OCCO3,2,20,50*,14,31,-10,31
COc1ccc(N2CC(C(=O)N[C@@H](CC(C)C)C(=O)NC3CCCCC3)CC2=O)cc1 (some centres not stated),1,-5,-9,18,5,-13,/
CCOc1ccc2nc3cc(NCc4ccc(OC)cc4)ccc3c(N)c2c1,13,38,83*,20,47,4,75*
O=C1CN(C(=O)CNCc2ccc(Cl)cc2)c2ccccc2N1,10,2,-17,6,3,-24,/
CC(=O)N1CC(=O)N(Cc2ccccc2)/C(=C/c2ccccc2)C1=O,29,38,44*,27,48,8,40*
N/C(=N\OC(=O)c1cccc(Br)c1)c1ccccn1,-4,33,59*,30,47,20,42*
CCCN(Cc1ccccc1)C(=S)NC(=O)c1ccccc1[N+](=O)[O-],18,32,44*,33,44,-46,40*
O=[N+]([O-])c1ccc(Cl)c(C2Nc3cccc4cccc(c34)N2)c1,14,22,22,14,-14,-29,/
CCOc1ccc(N/C(SCc2cccc([N+](=O)[O-])c2)=C(/C#N)C(N)=O)cc1,9,39,46*,-3,38,-57,41*
c1cc(-c2nnc3sc(C4CCCCC4)nn23)ccn1,1,39,41*,-14,12,7,19
CCCCn1c(N)c(N(CCC(C)C)C(=O)c2cccc(-n3cnnn3)c2)c(=O)[nH]c1=O,8,13,5,4,14,-27,/
CCN(CC)CCN1C(=O)C(=O)/C(=C(/O)c2ccc3c(c2)CC(C)O3)C1c1ccc(OC)cc1 (configuration not stated),0,-1,7,5,4,12,/
COc1cccc(NC(=O)Nc2cccn(Cc3ccccc3)c2=O)c1,2,7,44*,10,30,-13,28*
CCCCn1c(N)c(N(CC(C)C)C(=O)C2=COCCO2)c(=O)[nH]c1=O,/,2,16,11,9,39,/
CS(=O)(=O)Nc1ccc2c(c1)OCC(=O)N2Cc1ccccc1,5,4,2,14,-4,-15,/
COc1ccc(C(=S)N2CCCCC2)cc1Br,5,31,1,3,28,27,/
N/C(Cc1cccc2ccccc12)=N\OC(=O)COc1ccccc1,-3,38,33,25,41,-5,/
C=CCSc1nnc2c(n1)[nH]c1c(C)cccc12,4,40,47*,41,46,-9,37*
CC(C)(C)c1ccc(/C=N/NC(=S)NC2CCCCC2)cc1,39,35,96*,15,37,-21,48*
Cc1ccc2cc(CCNC(=O)c3cc4ccccc4o3)c(=O)[nH]c2c1C,2,-1,58*,10,38,-22,32*
SMILES,SKKanGAS inh,tim10-1 inh,TIM10 inh,NLRP3 yeast inh,tim23-1 inh,PfHsp90 set2,TIM10 conf
Cc1ccc(N2C(=O)C3Sc4[nH]c(=O)sc4C(c4ccccc4)C3C2=O)cc1 (configuration not stated),/,37,25,16,25,8,/
Cc1ccc(N2CCN(S(=O)(=O)c3nnc(NC(=O)c4ccco4)s3)CC2)cc1,30,17,18,10,32,14,/
CCOC(=O)C1CCCN(C(=O)Cn2cnc3sc(C)c(S(=O)(=O)N4CCOCC4)c3c2=O)C1 (configuration not stated),-4,10,1,7,9,-1,/
Cc1ccc(Oc2ccc(-c3nc(N)nc(N)n3)cc2)cc1,/,27,45*,23,23,-14,-36
O=C(CSCc1ccc([N+](=O)[O-])cc1)Nc1ccccc1C(=O)O,10,-4,-9,4,4,-52,/
COc1cc(OC)c(OC)cc1CNC(=O)c1cc(S(=O)(=O)N2CCOCC2)ccc1F,/,-17,-3,10,-8,-25,/
Cc1ccc(C23CC4CC(CC(C(=O)NC(C)C)(C4)C2)C3)cc1,-3,19,44*,18,40,-5,30
CC(C)CCn1c(N2CCN(c3cccc(Cl)c3)CC2)nc2c1c(=O)[nH]c(=O)n2C,45,27,41*,2,21,-18,-8
COc1ccc(S(=O)(=O)NCC2CCCN(Cc3ccccc3Cl)C2)cc1 (configuration not stated),3,5,3,-1,17,-25,/
CCOC(=O)N1CCN(C(=O)CN(C2CCCCC2)S(=O)(=O)c2c(C)cc(C)cc2C)CC1,9,24,41*,19,42,/,28
ClCc1nc2ccccc2c2ccccc12,-3,34,41*,-1,47,-6,38*
Cc1ccccc1N1C(=O)CC(Sc2nnc(-c3ccccc3)o2)C1=O (configuration not stated),-5,33,44*,31,31,27,44*
CC(C)(C)c1cc(O)c(C(C)(C)C)cc1O,2,31,47*,1,46,/,42*
CCCCNC(=S)N/N=C/c1sccc1C,-5,31,59*,39,43,-75,47*
O=C(Nc1ccc(F)cc1)C1CCN(S(=O)(=O)c2ccc3[nH]c(=O)oc3c2)CC1,-2,-8,74*,6,-7,11,6
COc1ccc(C2CC(c3ccccc3)=NN2c2ccc(Cl)c(C(=O)O)c2)cc1 (configuration not stated),25,10,8,-2,21,-31,/
CCn1c(SC(C)C(=O)Nc2ccc(N3CCOCC3)cc2)nnc1C1CC1 (configuration not stated),/,-8,5,-14,-8,-19,/
CC1(C)C([N+](=O)[O-])C(c2ccc(Cl)cc2)NC(c2ccc(Cl)cc2)C1[N+](=O)[O-] (configuration not stated),38,37,42*,-13,30,-14,38*
Cc1ccc(NS(=O)(=O)c2cc(NC(=O)c3ccc4c(c3)NC(=O)CS4)ccc2Cl)c(C)c1,38,26,26,-7,24,-25,/
Nc1ccc(Br)c2cccnc12,17,24,15,14,-7,/,/

# Screening data: PubChem BioAssay, several laboratories
